Results as given in PubChem BioAssay AID2283170 (EPA ToxCast).
Results filed as inconclusive are left out. Calls of active or inactive are those of the source. The calls were made as follows: active = hit-call score of the fitted dose curve at least 0.9, where 1 is the maximum; inconclusive = response in the unintended direction; inactive = score below 0.9.

These compounds were tested against human Lymphocyte-cell Factor Kinase (Lck), LCK (gene 3932) (UniProt P06239) (assay: NVS_ENZ_hLck: NovaScreen (NVS) Enzymatic Assay for human Lymphocyte-cell Factor Kinase (Lck)).
Chain of human Lymphocyte-cell Factor Kinase (Lck), LCK (gene 3932) (P06239 whole entry, looked up): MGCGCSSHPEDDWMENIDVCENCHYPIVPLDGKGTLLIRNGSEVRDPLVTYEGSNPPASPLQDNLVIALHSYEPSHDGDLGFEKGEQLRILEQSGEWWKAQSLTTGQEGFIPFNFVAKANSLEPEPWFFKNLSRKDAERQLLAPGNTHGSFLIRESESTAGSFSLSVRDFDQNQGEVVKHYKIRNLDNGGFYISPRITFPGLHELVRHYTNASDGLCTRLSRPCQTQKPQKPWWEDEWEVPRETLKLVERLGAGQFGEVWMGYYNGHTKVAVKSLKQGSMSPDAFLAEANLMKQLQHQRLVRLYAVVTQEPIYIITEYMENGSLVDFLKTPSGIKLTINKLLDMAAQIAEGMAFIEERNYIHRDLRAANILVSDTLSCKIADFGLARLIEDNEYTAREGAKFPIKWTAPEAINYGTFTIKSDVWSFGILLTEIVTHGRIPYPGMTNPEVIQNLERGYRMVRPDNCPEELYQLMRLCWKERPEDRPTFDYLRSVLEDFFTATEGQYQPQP
Description: NVS_ENZ_hLck is a biochemical, single-readout assay that uses extracted gene-proteins in a cell-free assay. Measurements were taken 1 hour after chemical dosing in a 384-well plate.NVS_ENZ_hLck is one of one assay component(s) measured or calculated from the NVS_ENZ_hLck assay. It is designed to make measurements of enzyme activity, a form of enzyme reporter, as detected with fluorescence intensity signals by Fluorescence and electrophoretic mobility shift technology.Data from the assay component NVS_ENZ_hLck was analyzed into 1 assay endpoint. This assay endpoint, NVS_ENZ_hLck, was analyzed in the positive analysis fitting direction relative to DMSO as the negative control and baseline of activity. Using a type of enzyme reporter, loss-of-signal activity can be used to understand changes in the enzymatic activity as they relate to the gene LCK. Furthermore, this assay endpoint can be referred to as a primary readout, because this assay has produced […] where this one serves a enzymatic activity function. To generalize the intended target to other relatable targets, this assay endpoint is annotated to the kinase intended target family, where the subfamily is non-receptor tyrosine kinase.
Binding assays used specific radioligands (tritiated, iodinated) with non-radioactive competitive displacement ligands in agonist or antagonist protocols (as indicated) and various reference compounds and inhibitors to titrate specific binding to receptors and transporters. Most enzyme assays (CYPs, kinases, phosphatases, proteases, HDACs) used recombinant protein and specific substrates (fluorescence mostly, some colorimetric and radioactive) and inhibitors, followed by a biochemical separation of substrate and product. All assays for the biochemical HTS were initially run in duplicate at a single concentration (10 uM for CYP450 assays and 25 uM for all others). Assay-chemical combinations meeting a pre-defined threshold (e.g., 30% inhibition and other criteria defined below) were then run in singleton concentration-response format with maximum concentration of 20 uM for CYPs and 50 uM for all others. Each assay was run with positive and negative controls, and concurrent controls on every plate. The follow-up (secondary) screen tested active chemical-pairs in concentration series, as well as a few additional assays not tested in the primary screen, some selected negative inactives, and several cases re-run in the concentration series for confirmatory purposes.

Compound	outcome	AC50
S=C([S-])NCCNC(=S)[S-].[Mn+2]	inactive	–
O=C(Nc1ccc([N+](=O)[O-])cc1Cl)c1cc(Cl)ccc1O	inactive	–
c1ccc2[nH]c(-c3cscn3)nc2c1	inactive	–
c1ccc(Nc2ccccc2)cc1	–	10.6 µM (active)
